Reference: PubChem BioAssay (Tox21)
Results filed as inconclusive are left out. Activity calls are given as the source filed them. Unless noted, calls come from the whole dose curve; as a rule, active = well fitted curve in the direction sought with a large enough effect in the repeat runs; inconclusive = weak or mixed curves; inactive = no such curve, though single readings can be large; an effect the other way counts as inactive or inconclusive.

Experiments:
[1] = qHTS assay to identify aromatase inhibitors - cell viability counter screen (AID 743084);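 note: cells stimulated with testosterone during compound exposure; nearly all actives have a fitted effect of over 55% in size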
[2] = biological target: Aryl hydrocarbon receptor (Homo sapiens) (UniProt P35869); assay: qHTS assay to identify small molecule that activate the aryl hydrocarbon receptor (AhR) signaling pathway (AID 743085); note: nearly all actives have a fitted effect of over 15% in size; note: potency is the fitted concentration of half-maximal effect;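 for activation: HG2L7.5c1 human HepG2 liver cells with stably integrated DRE-driven firefly reporter; series mostly up to about 70 µM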
Aryl hydrocarbon receptor (Homo sapiens), sequence (P35869 whole entry, looked up): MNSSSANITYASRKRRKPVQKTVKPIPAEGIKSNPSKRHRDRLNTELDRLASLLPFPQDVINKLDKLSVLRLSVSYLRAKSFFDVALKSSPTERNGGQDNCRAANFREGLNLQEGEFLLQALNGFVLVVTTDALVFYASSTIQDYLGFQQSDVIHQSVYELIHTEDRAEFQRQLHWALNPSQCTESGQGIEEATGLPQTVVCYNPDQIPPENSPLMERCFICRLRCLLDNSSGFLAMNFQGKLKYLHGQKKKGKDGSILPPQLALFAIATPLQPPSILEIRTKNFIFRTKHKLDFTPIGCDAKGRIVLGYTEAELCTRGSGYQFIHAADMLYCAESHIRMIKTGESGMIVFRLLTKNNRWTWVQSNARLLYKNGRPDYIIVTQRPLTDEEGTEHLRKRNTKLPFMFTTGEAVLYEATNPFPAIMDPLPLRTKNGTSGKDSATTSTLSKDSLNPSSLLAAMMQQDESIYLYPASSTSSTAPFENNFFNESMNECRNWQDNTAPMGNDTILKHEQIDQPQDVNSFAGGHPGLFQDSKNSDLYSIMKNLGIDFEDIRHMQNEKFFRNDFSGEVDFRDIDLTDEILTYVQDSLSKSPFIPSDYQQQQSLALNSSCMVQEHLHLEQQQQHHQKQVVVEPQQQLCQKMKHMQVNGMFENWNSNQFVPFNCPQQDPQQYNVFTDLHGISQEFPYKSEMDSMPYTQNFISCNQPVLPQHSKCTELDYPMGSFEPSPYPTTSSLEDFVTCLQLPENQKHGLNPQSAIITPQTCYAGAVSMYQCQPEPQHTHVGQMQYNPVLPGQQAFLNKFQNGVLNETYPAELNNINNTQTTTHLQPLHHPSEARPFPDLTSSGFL
Method in brief: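 Stably transfected human liver carcinoma cells (HG2L7.5c1; 20 DRE-firefly luciferase) were incubated 5 h, dosed, and kept 24 h at 37C. Agonism was scored from increased luciferase luminescence.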

[3] = qHTS assay to identify small molecule that activate the aryl hydrocarbon receptor (AhR) signaling pathway - cell viability counter screen (AID 743086);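 note: HepG2 liver cells carrying the AhR DRE luciferase reporter; series mostly up to about 70 µM; nearly all actives have a fitted effect of over 45% in size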
Method in brief: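 HepG2-AhR-luc (HG2L7.5c1) cells, 4000/well, were preincubated 5 h at 37C, exposed to compound in qHTS format for 24 hr at 37C, then given CellTiter-Fluor for 30 min; viability was read as fluorescence in the reporter wells.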

[4] = biological target: Peroxisome proliferator-activated receptor gamma (Homo sapiens) (UniProt P37231); assay: qHTS assay to identify small molecule agonists of the peroxisome proliferator-activated receptor gamma (PPARg) signaling pathway (AID 743094; active = well fitted activation curve with a large enough effect in the signal ratio in the repeat runs, not every such curve was filed as active; the % refers to the signal ratio)
Peroxisome proliferator-activated receptor gamma (Homo sapiens), sequence (P37231 whole entry, looked up): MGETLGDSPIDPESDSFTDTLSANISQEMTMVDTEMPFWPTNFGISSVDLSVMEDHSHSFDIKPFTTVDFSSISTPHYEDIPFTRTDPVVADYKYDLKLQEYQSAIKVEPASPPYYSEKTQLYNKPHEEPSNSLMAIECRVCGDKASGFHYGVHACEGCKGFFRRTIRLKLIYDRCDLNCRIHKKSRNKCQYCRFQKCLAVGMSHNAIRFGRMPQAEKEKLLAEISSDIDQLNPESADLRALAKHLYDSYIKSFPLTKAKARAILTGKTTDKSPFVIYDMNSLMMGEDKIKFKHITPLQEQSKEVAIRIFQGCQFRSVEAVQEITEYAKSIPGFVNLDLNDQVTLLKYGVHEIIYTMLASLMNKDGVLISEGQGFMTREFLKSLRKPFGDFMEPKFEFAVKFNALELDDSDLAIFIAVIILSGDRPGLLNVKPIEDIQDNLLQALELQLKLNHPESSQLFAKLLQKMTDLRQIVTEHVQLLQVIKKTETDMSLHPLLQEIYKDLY
Method in brief: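 GeneBLAzer PPARg UAS-bla HEK293H cells were plated, rested 5 h, then exposed to compounds for 17 h at 37C. Beta-lactamase activity was read by LiveBLAzer B/G FRET substrate fluorescence after 1 h at room temperature.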

[5] = qHTS assay to identify small molecule antagonists of the peroxisome proliferator-activated receptor gamma (PPARg) signaling pathway - cell viability counter screen (AID 743194); note: nearly all actives have a fitted effect of over 55% in size
Method in brief: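 PPARg-UAS-bla HEK293H cells were plated, rested 5 h at 37 C, then treated with compounds plus rosiglitazone (50 nM final) for 17 h at 37 C; viability was then read by CellTiter-Glo luminescence after 30 min at room temperature.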

[6] = qHTS assay for small molecule agonists of the antioxidant response element (ARE) signaling pathway (AID 743202; active = well fitted activation curve with a large enough effect in the signal ratio in the repeat runs, not every such curve was filed as active; the % refers to the signal ratio)
Method in brief: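 Read-out: LiveBLAzer B/G FRET substrate fluorescence after 2 h at room temperature, following 16 h compound treatment at 37 C of HepG2 cells carrying an ARE-driven beta-lactamase reporter.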

[7] = qHTS assay for small molecule agonists of the antioxidant response element (ARE) signaling pathway - cell viability counter screen (AID 743203; calls by dose curve; note: nearly all actives have a fitted effect of over 55% in size)
Method in brief: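 ARE-bla HepG2 cells were plated, rested 5 h at 37C/5% CO2, then exposed to compounds in DMSO for 16 h. Viability was read as CellTiter-Glo luminescence after 30 min at room temperature, in the same wells as the ARE screen.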

[8] = qHTS assay for small molecule activators of the heat shock response signaling pathway - cell viability counter screen (AID 743209); note: nearly all actives have a fitted effect of over 50% in size
Method in brief: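 HSE-bla HeLa cells plated overnight, then exposed to Tox21 compounds (23 nL in DMSO) for 5 h at 37 C. After the bla reporter read, CellTiter-Glo was added in the same wells and luminescence read after 30 min at room temperature.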

[9] = qHTS assay for small molecule activators of the heat shock response signaling pathway (AID 743210; active = well fitted activation curve with a large enough effect in the signal ratio in the repeat runs, with a control signal flat, not every such curve was filed as active; the % refers to the signal ratio; note: series mostly up to about 63 µM)
Method in brief: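 HSE-bla HeLa cells (beta-lactamase reporter under heat shock response elements) were exposed to compounds for 5 h at 37 C, then loaded with LiveBLAzer B/G FRET substrate for 2.5 h at room temperature before fluorescence reading.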

[10] = biological target: Peroxisome proliferator-activated receptor gamma (Homo sapiens) (UniProt P37231); assay: qHTS assay to identify small molecule antagonists of the peroxisome proliferator-activated receptor gamma (PPARg) signaling pathway (AID 743191; calls by dose curve; note: series mostly up to about 63 µM; nearly all actives have a fitted effect of over 30% in size)
Method in brief: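 GeneBLAzer PPARg UAS-bla HEK293H cells carrying a UAS-driven beta-lactamase reporter were plated at 3000 cells/well, preincubated 5 h at 37C, then given compound for 17 h at 37C; LiveBLAzer B/G FRET substrate was read after 1 h at room temperature.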

Measured: Potency

CC(=O)NCc1c(I)c(NC(C)=O)c(I)c(C(=O)O)c1I
not listed: [10]
inactive: all other assays above

Nc1cccc(O)c1
active: [2] 35.4 µM
not listed: [10]
inactive: all other assays above

COC(=O)c1ccccc1C(=O)c1ccc(OCCN2CCCCC2)cc1
not listed: [10]
inactive: all other assays above

OCCN(CCO)c1cccc(Cl)c1
not listed: [5] | [6]
inactive: all other assays above

CC(C)=O
not listed: [10]
inactive: all other assays above

COc1ccc2c(c1)C(=O)N(CCc1ccc(S(=O)(=O)NC(=O)NC3CCCCC3)cc1)C(=O)C2(C)C
not listed: [6] | [9] | [10]
inactive: all other assays above

C[Si](C)(C)C
not listed: [5] | [10]
inactive: all other assays above

CCCCCCCCC1CCC(=O)O1 (stereo unspecified)
not listed: [6] | [10]
inactive: all other assays above

O=C(O)c1ccc(Cl)cc1Cl
not listed: [10]
inactive: all other assays above

BrCc1cccc(Oc2ccccc2)c1
not listed: [5] | [6]
inactive: all other assays above

Cc1cccc2nccnc12
not listed: [10]
inactive: all other assays above

O=S(=O)(O)c1cc(O)c2ccc(Nc3ccccc3)cc2c1
not listed: [5]
inactive: all other assays above

CCCCCCCCCCCCCC
not listed: [6] | [10]
inactive: all other assays above

CC(=O)OC(C)OC(=O)C(C)c1ccc(-c2ccccc2)c(F)c1 (stereo unspecified)
not listed: [5] | [10]
inactive: all other assays above

CCCCN
not listed: [9] | [10]
inactive: all other assays above

CC1=CCC(C(C)C)=CC1
not listed: [10]
inactive: all other assays above

CC(C)CC(C)CC(C)CC(C)COC(=O)c1ccccc1C(=O)OCC(C)CC(C)CC(C)CC(C)C (stereo unspecified)
not listed: [10]
inactive: all other assays above

CCCCCCCCSCC
not listed: [6] | [10]
inactive: all other assays above

CC(=O)Nc1ccc(S(=O)(=O)Cl)cc1
not listed: [5]
inactive: all other assays above
